High-throughput results as filed in PubChem.
This is a sample that favours compounds with a hit; in the whole collection about 2.8% have one here.
Pol iota inh: inhibitors of human DNA polymerase iota; Q9UNA4; 390,000 tested, 1% active; Potency, µM (series often up to 115 µM), for inactives: at the highest dose activity, negative = inhibition, actives largely listed as inhibitors; Pol iota fluorescent replication assay, 10 min; AID 588590; note: potency is the fitted concentration of half-maximal effect
Target sequence (Q9UNA4 whole entry, looked up): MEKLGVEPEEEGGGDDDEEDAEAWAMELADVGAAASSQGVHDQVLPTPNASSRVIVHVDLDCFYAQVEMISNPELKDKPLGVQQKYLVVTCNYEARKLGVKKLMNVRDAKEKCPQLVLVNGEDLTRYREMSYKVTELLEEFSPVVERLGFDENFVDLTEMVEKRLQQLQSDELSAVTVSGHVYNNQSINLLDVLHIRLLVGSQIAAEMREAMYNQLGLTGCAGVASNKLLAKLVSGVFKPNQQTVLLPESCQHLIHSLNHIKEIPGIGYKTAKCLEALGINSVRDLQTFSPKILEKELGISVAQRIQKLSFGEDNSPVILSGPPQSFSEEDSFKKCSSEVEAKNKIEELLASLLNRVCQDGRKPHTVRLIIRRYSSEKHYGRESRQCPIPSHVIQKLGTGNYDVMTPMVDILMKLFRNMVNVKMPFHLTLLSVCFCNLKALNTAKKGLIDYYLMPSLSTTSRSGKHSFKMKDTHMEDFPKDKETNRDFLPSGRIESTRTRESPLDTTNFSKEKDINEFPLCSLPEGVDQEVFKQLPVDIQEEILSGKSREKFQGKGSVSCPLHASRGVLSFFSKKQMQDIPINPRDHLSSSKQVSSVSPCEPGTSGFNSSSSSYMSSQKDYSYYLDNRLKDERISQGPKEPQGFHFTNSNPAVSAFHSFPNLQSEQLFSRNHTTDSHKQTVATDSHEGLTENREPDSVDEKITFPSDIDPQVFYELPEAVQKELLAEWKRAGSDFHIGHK
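Fluorescent replication assay read twice, at 0 min and 10 min after adding 50 nM (final) substrate. Enzyme (10 nM) and compounds were first incubated 15 min at room temperature; enzyme-free buffer wells were negative controls.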
POLK inh: inhibitors of human DNA polymerase kappa; Potency, µM (top dose mostly 107 µM), without a hit: top-dose activity, negative = inhibition, usual class: inhibitors; Q9UBT6; purified Pol kappa, fluorescent DNA synthesis assay, 10 min; 400,000 tested, 0.53% active; note: potency is the fitted concentration of half-maximal effect; % is set by controls: 0 for no effect and ±100 for the full control effect
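10 nM Pol kappa was preincubated with compounds for 15 min at room temperature. Reaction started with 50 nM (final) substrate. Fluorescence read kinetically at 0 and 10 min.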
POLB inh: blocks human DNA polymerase beta activity. Potency, µM (highest dose often 114 µM), without a hit: at the highest dose activity change, negative = inhibition, most hits filed as inhibitors. Pol beta primer extension/strand displacement, fluorescence kinetic. P06746. 340,000 tested, 1.3% active; note: potency is the fitted concentration of half-maximal effect; % is set by controls: 0 for no effect and ±100 for the full control effect
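Enzyme-only controls used 10 nM Pol beta; buffer lacking enzyme served as negative control. Compound preincubated 15 min, then 50 nM substrate added; 0 and 10 min reads at room temperature.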
PI5P4K alpha inh: PI5P4K alpha (human) kinase inhibition. P48426. PI5P4Kalpha enzyme, ADP-Glo luminescence, 60 min; hits give low values. max response, %. 330,000 tested, 1.2% active. AID 652105; active = max response of -50% or lower; inconclusive = between -30% and -50%; inactive = -30% or higher; note: value at the top dose of about 77 µM; % is set by controls: 0 for no effect and ±100 for the full control effect
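ADP-Glo luminescence end-point after a 60 min room-temperature kinase reaction. PI5P4Kalpha and substrate in HEPES pH 7.4 buffer with EGTA, 0.1% CHAPS and 5% DMSO; ATP at 5 microM final.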
Pol eta inh: blocks human DNA polymerase eta activity | Potency, µM (titrated, usually from 114 µM), for inactives: top-dose activity change, negative = inhibition, usual class: inhibitors | recombinant Pol eta, fluorescent DNA replication assay | Q9Y253 | 390,000 tested, 1.2% active; note: potency is the fitted concentration of half-maximal effect; % is set by controls: 0 for no effect and ±100 for the full control effect
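Fluorescent replication assay: 50 nM final substrate added after a 15 min room-temperature compound preincubation with 10 nM enzyme. Signal taken at 0 min and again at 10 min.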
PI4K2A inh: inhibitors of human PI4K2A; AID 1346378; Q9BTU6; 420,000 tested, 0.13% active; purified PI4K2A, ADP-Glo luminescence, 1 h; hits give low values; activity change, negative = inhibition, % at 76.9 µM; in the data active = activity change below about -50%; inconclusive = mostly about -30% to -49%;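 note: -100% = wells without enzyme as full effect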
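PI4K2A activity was measured by ADP-Glo luminescence: enzyme (4 ug/mL stock) and phosphatidylinositol (1.2 mM stock) in Tris pH 7.5/MgCl2/EGTA/Triton X-100 buffer were reacted with ATP (300 microM stock) for one hour at ambient temperature.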
Starred values were filed as active, the others as inactive; ? = inconclusive; · = not tested or not shown; [ ] = remark or other dose. Unless noted, calls come from the whole dose curve; as a rule, active = well fitted inhibition curve with a large enough effect; inconclusive = small, poorly fitted or top-dose-only effect, or another doubt; inactive = no such curve, though single readings can be large or run the other way.

SMILES | Pol iota inh | POLK inh | POLB inh | PI5P4K alpha inh | Pol eta inh | PI4K2A inh
COc1ccc(/C=C/c2ccc(=O)n(Cc3ccccc3)n2)cc1 | 62.6% | -7.4% | -6.1% | -51.1* | -9.6% | 3.3
N#C/C(=N\Nc1ccc(S(=O)(=O)N2CCc3ccccc32)cc1)C(N)=S | 45.1% | -21.8% | 1.7% | -62.1* | ? | -11.4
CCCNC(=O)N1[C@H](c2ccc(C)s2)[C@@H](C)C(=O)[C@@H](C)[C@@H]1c1ccc(C)s1 | 6.8% | 7.5% | -1.3% | · | -8.5% | -0.3
COc1ccc(-n2cc(COC(=O)NCCc3ccccc3)nn2)cc1 | · | · | · | · | · | 2.0
O=C1O[C@H](CO)[C@@H](O)[C@H](O)[C@H]1O | -1.3% | 0.0% | · | -1.3 | -0.5% | 5.9
O=C(N/N=C/c1ccccn1)c1sc2ccccc2c1Cl | -7.3% | -33.0% | 44.7µM* | -16.1 | ? | 0.9
COc1ccc(CCNC(=O)CCc2c(C)c3cc4c(C)c(C)oc4cc3oc2=O)cc1OC | -24.0% | 6.7% | ? | · | 5.6% | -10.7
COc1ccc(C=O)cc1COc1ccc(F)cc1F | ? | -23.5% | 17.8µM* | -27.9 | ? | -5.7
O=C(CSc1nc2ccccc2c(=O)[nH]1)Nc1ccc(C(=O)O)cc1 | 58.7% | -21.2% | ? | -88.3* | -0.4% | 4.8
Cc1n[nH]c(C)c1Sc1ccccc1N=Cc1cc(Cl)cc([N+](=O)[O-])c1O | 25.1µM* | ? | ? | ? | -12.1% | 0.5
COCO[C@@H]1CC(CO)=C[C@H]2OCO[C@H]21 | · | · | · | · | · | 3.4
Cn1c(SCC(=O)NCc2ccco2)nnc1-c1ccc(S(=O)(=O)N2CCOCC2)cc1 | 100µM* | -24.0% | ? | · | ? | 3.9
COC(=O)CCC(=O)OC1(C)C(=O)C=C2C=C(C3CC3)N(CCCOC(C)C)C=C2C1=O (stereo not drawn) | ? | -33.4% | 22.4% | -3.1 | 89.1µM* | ?
CN(C)CCn1nnnc1SCC1=C(C(=O)O)N2C(=O)[C@@H](NC(=O)Cc3csc(N)n3)[C@H]2SC1 | 14.1µM* | 50.1µM* | · | -3.0 | ? | ?
CCc1ccc(CNC(=O)c2ccc(CS(=O)(=O)Cc3ccccc3C)o2)cc1 | 30.2% | -0.4%[60.1 µM] | 15.2% | · | -11.7% | -1.3
CC(C)(C)NC(=O)C(c1cccc2ccccc12)n1c(=O)c(-c2ccco2)nc2ccccc21 (stereo not drawn) | · | · | · | -60.6* | · | -2.8
O=S(=O)(Nc1nc2n(n1)C(c1ccc(F)cc1)C=C(c1ccc(Cl)cc1)N2)c1ccccc1 (stereo not drawn) | 33.5% | -1.5% | 8.3% | · | 89.1µM* | -3.7
Cc1cc(C)c2cc3c(N)c(C(=O)N4CCOCC4)sc3nc2c1 | 130.8% | 1.6% | 24.0% | 2.8 | -17.3% | 1.2
Cn1nc([N+](=O)[O-])nc1S(C)(=O)=O | ? | ? | 89.1µM* | -11.0 | -3.7% | -6.7
Cc1cc(NC(=O)c2cc(-c3ccc(Cl)cc3)on2)n(-c2ccccc2)n1 | -1.4% | -4.4% | 3.8% | · | -4.7% | 1.5
COc1cc(/C=C2\SC(=S)N(C(Cc3ccccc3)C(=O)O)C2=O)ccc1O (stereo not drawn) | ? | ? | 50.1µM* | -9.1 | ? | -1.3
CCn1c2ccccc2c2cc(NC(=O)COC(=O)c3cc(Cl)cc(Cl)c3)ccc21 | · | · | · | · | · | -3.1
O=c1c2ccccc2nc2n1CCC2 | 50.1µM* | -9.5% | 16.4% | -2.8 | ? | -8.8
CC(C)(C)c1ccc(OCC(=O)NNC(=S)NC(=O)c2ccco2)c(Br)c1 | -5.8% | -11.8% | 15.1% | -0.4 | -10.7% | 4.0
COC(=O)C1[C@H]2SC(C)(C)C(C(=O)OC)N2C(=O)N1Cc1ccccc1 (stereo partly drawn) | 5.9% | -10.6% | · | · | · | ·
SMILES | Pol iota inh | POLK inh | POLB inh | PI5P4K alpha inh | Pol eta inh | PI4K2A inh
O=C(CC[C@H]1O[C@@H](n2ccc(=O)[nH]c2=O)[C@H](O)[C@@H]1O)N[C@@H](Cc1ccccc1)C(=O)NCC1CCCO1 (stereo partly drawn) | · | · | · | -0.5 | · | -3.5
CN=c1sc(C(=O)Nc2cccc(Cl)c2)cc(=O)n1C | -11.5% | -1.5% | 31.8% | -62.3* | -10.5% | -3.3
COc1ccc(CCn2c(=S)[nH]c3cc(C(=O)NCc4ccco4)ccc3c2=O)cc1OC | 3.3% | -12.4% | 22.4µM* | -26.6 | ? | 3.2
COc1ccc(Nc2nc(-c3ccc(C)cc3)nc3ccccc23)c(OC)c1 | -29.4% | -11.8%[60.1 µM] | 2.2% | · | -0.6% | 0.5
O=C(Cc1ccc(OCC2CCCCC2)cc1)NO | -8.1% | -1.0% | · | · | · | ·
O=c1cc(O)cc(/C=C/c2ccc(O)c(O)c2)o1 | 0.708µM* | 0.752µM* | 0.224µM* | · | 0.794µM* | -5.8
CC(=O)Nc1ccc(NC(=O)CCc2ccc(C)o2)cc1 | 19.0% | 8.3% | 25.5% | 2.4 | -18.3% | -3.7
COc1cc(/C=C2\SC(N)=NC2=O)ccc1OCC(=O)Nc1ccc(C)cc1 | 79.4µM* | -41.9% | 3.55µM* | -7.4 | ? | -2.4
Cc1ccc(CNC(=O)c2ccc3c(=O)n(CCCN4CCCC4=O)c(=S)[nH]c3c2)cc1 | 29.1% | -7.8% | 31.6µM* | -0.3 | 3.9% | -3.5
Cc1ccc(C(=O)Nc2nnc(-c3ccncc3)o2)cc1 | 33.6% | 3.6% | 10.4% | -4.3 | -19.2% | -4.7
CCCSc1ncc(Cl)c(C(=O)Nc2sc3c(c2C(=O)NCCCOC)CCCC3)n1 | -8.7% | -17.2% | · | · | · | ·
COc1cc2ncnc(NCc3ccc(C)o3)c2cc1OC | 2.0% | 2.2% | -2.6% | 0.2 | -0.6% | 1.7
CCOC(=O)c1ccc(Nc2c(-c3ccc(OC)cc3)nc3nc[nH]n23)cc1 | 12.3% | -4.8%[60.1 µM] | ? | · | -8.9% | -2.0
Cc1cccc(NC(=O)/C=C/c2cccs2)n1 | -7.2% | ? | 50.1µM* | -17.6 | 8.5% | -23.1
OCCCc1nc2n(n1)C(c1ccccc1)C=C(c1ccc(F)cc1)N2 (stereo not drawn) | -1.0% | -3.1% | 2.0% | · | -12.2% | -66.4*
COc1ccc(C(C#N)c2ccc(=O)[nH]n2)cc1 (stereo not drawn) | 64.0% | 3.7% | -8.2% | 2.7 | -27.4% | -62.2*
CCCCSc1nc2sc3c(c2c(=O)n1-c1ccccc1C)CC(C)(C)OC3 | 11.4% | -1.3% | 27.2% | · | 2.0% | 3.5
